Experiment [1] is described as follows: ATG_M_61_CIS: Attagene CIS-FACTORIAL HepG2 Assay for M61 Transcription Factor (Internal Marker) (AID 2282937). The note with it: HepG2 Attagene CIS-FACTORIAL M61 internal marker reporter; actives raise or lower the signal. In a few lines: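 Background-control endpoint: HepG2 cells with cis-regulated reporter constructs, 24 h exposure, reporter mRNA detected via fluorescent primer extension and capillary electrophoresis; values from bidirectional fitting with DMSO baseline.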

Experiment [2] in a line: ATG_EGR_CIS: Attagene CIS-FACTORIAL HepG2 Assay for human Early Growth Response 1 (EGR1) (AID 2282938). Particulars: HepG2 Attagene CIS-FACTORIAL EGR reporter mRNA; actives raise or lower the signal. In outline: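 Endpoint derived by bidirectional fitting versus DMSO vehicle. Method: cis-promoter reporter units transfected into HepG2, 24 h dosing, RNA isolation, RT-PCR with 6-FAM primer extension and HpaI digestion, then capillary electrophoresis fluorescence detection.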

Experiment [3] is described as follows: ATG_M_19_CIS: Attagene CIS-FACTORIAL HepG2 Assay for M19 Transcription Factor (Internal Marker) (AID 2282939). The note with it: HepG2 Attagene CIS-FACTORIAL M19 internal marker reporter; actives raise or lower the signal. In outline: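 Chemical-treated HepG2 (24 h) with MRTU constructs; reporter transcripts detected by fluorescent RT-PCR fragment analysis on capillary electrophoresis. Internal background marker, DMSO as baseline.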

Experiment [4] is described as follows: ATG_ERE_CIS: Attagene CIS-FACTORIAL HepG2 Assay for Estrogen Response Element (ERE) (AID 2282940). Particulars: HepG2 ERE cis-reporter, Attagene RNA transcript; actives raise or lower the signal. In a few lines: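 Human liver cells (HepG2) bearing transiently transfected, promoter-regulated reporter units were exposed 24 h. Reporter mRNA induction was detected by capillary electrophoresis of labelled RT-PCR products and fitted bidirectionally to DMSO.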

The nature of experiment [5]: ATG_Ets_CIS: Attagene CIS-FACTORIAL HepG2 Assay for human Erythroblast Transformation Specific (ETS) (AID 2282941). The note with it: HepG2 ETS cis-reporter transcription, actives raise or lower the signal. In a few lines: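 RT-PCR/capillary electrophoresis fluorescence read-out of reporter mRNA; HepG2 transient multi-reporter transfection; 24 h compound exposure; gain or loss of signal fitted bidirectionally relative to DMSO.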

Experiment [6] deals with Hepatocyte nuclear factor 3-beta (Homo sapiens) (UniProt Q9Y261). As to the kind of experiment: ATG_FoxA2_CIS: Attagene CIS-FACTORIAL HepG2 Assay for human Forkhead box A2 (FOXA2) (AID 2282942). The note with it: HepG2 cis-reporter transcription factor activity, 24 h; actives raise or lower the signal. In outline: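 Measured: reporter mRNA induction or loss in HepG2 transiently carrying multiple cis-regulated reporter units, 24 h after dosing. Quantified by RT-PCR plus capillary electrophoresis, normalised to DMSO.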

The nature of experiment [7]: ATG_FoxO_CIS: Attagene CIS-FACTORIAL HepG2 Assay for human Forkhead box O (FoxO) (AID 2282943). The note with it: HepG2 Attagene cis-reporter, FoxO element, mRNA; actives raise or lower the signal. In outline:
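HepG2 cells transiently transfected with cis-element-driven reporter units report endogenous FoxO activity. After 24 h chemical exposure, reporter mRNA quantified by RT-PCR, fluorescent labeling, HpaI digestion and capillary electrophoresis; bidirectional fit versus DMSO.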

Experiment [8] is described as follows: ATG_GATA_CIS: Attagene CIS-FACTORIAL HepG2 Assay for human GATA Binding Protein (AID 2282944). Particulars: HepG2 GATA cis-element reporter, Attagene multiplex mRNA; actives raise or lower the signal. In a few lines:
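Transfected cis-reporter HepG2 cells were treated with chemicals for 24 hours. Total RNA was then converted to cDNA, amplified with reporter-specific primers and analysed by fluorescent capillary electrophoresis, using DMSO-treated wells as baseline.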

Experiment [9] is described as follows: ATG_GLI_CIS: Attagene CIS-FACTORIAL HepG2 Assay for human Zinc Finger Protein GLI1 (AID 2282945). The note with it: HepG2, Attagene cis-factorial reporter mRNA, GLI element; actives raise or lower the signal. In a few lines:
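Transiently transfected HepG2 cells report endogenous transcription factor activity via cis-element-driven reporter units. After 24 h compound exposure, reporter mRNA was measured by RT-PCR with capillary electrophoresis; bidirectional fitting against DMSO baseline.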

The nature of experiment [10]: ATG_GRE_CIS: Attagene CIS-FACTORIAL HepG2 Assay for human Glucocorticoid Response Elements (GRE) (AID 2282947). The note with it: HepG2 GRE cis-reporter, Attagene multiplex mRNA; actives raise or lower the signal. In a few lines:
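Fluorescence intensity of reporter-specific cDNA fragments, separated by capillary electrophoresis, provides the signal. Constructs carry cis-regulating promoters in transiently transfected HepG2 liver cells; 24 h incubation; fitting is bidirectional against DMSO.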

Experiment [11] is described as follows: ATG_ISRE_CIS: Attagene CIS-FACTORIAL HepG2 Assay for human Interferon Regulatory Factor 1 (IRF1) binding to an Interferon-Stimulated Response Element (ISRE) (AID 2282948). Particulars: HepG2 ISRE cis-reporter (Attagene), mRNA transcription readout; actives raise or lower the signal. In outline:
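Read-out: fluorescent RT-PCR products resolved by capillary electrophoresis, reporting endogenous transcription factor activity via ISRE-driven reporter mRNA in transfected HepG2 cells dosed for 24 h; gain or loss fitted relative to DMSO.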

A short description of experiment [12]: ATG_M_32_CIS: Attagene CIS-FACTORIAL HepG2 Assay for M32 Transcription Factor (Internal Marker) (AID 2282949).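 Further: background control marker of the multiplexed CIS panel rather than a real target.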 Particulars: HepG2 Attagene cis-factorial M32 reporter, mRNA; actives raise or lower the signal. In a few lines:
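HepG2 transfectants (cis-regulated reporter transcription units) dosed 24 h. Reporter mRNA by RT-PCR plus CE, analysed as gain or loss relative to DMSO.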

The nature of experiment [13]: ATG_M_06_CIS: Attagene CIS-FACTORIAL HepG2 Assay for M06 Transcription Factor (Internal Marker) (AID 2282950). The note with it: HepG2 Attagene CIS-FACTORIAL M06 internal marker reporter; actives raise or lower the signal. In a few lines: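 Cells (HepG2, transiently carrying cis-driven reporter units) receive chemical for 24 h before RNA isolation. Reporter cDNA is PCR-amplified, FAM-labelled by primer extension, HpaI-digested and sized on a capillary analyser.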

For experiment [14], the target named is Hypoxia-inducible factor 1-alpha (Homo sapiens) (UniProt Q16665). As to the kind of experiment: ATG_HIF1a_CIS: Attagene CIS-FACTORIAL HepG2 Assay for human Hypoxia Inducible Factor 1 (HIF1A) (AID 2282951). Particulars: HepG2 Attagene cis-factorial HIF1a reporter transcription; actives raise or lower the signal. In a few lines:
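Dosed 24 h, transfected HepG2 cells yielded total RNA whose reporter transcripts were RT-PCR-amplified and sized by capillary electrophoresis using fluorescent labelling; DMSO defined baseline, with gain and loss of signal both fitted.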

In experiment [15] the target is Hepatocyte nuclear factor 6 (Homo sapiens) (UniProt Q9UBC0). As to the kind of experiment: ATG_HNF6_CIS: Attagene CIS-FACTORIAL HepG2 Assay for human Hepatocyte Nuclear Factor 6 (HNF6) (AID 2282952). Particulars: HepG2 Attagene cis-factorial HNF6 reporter transcription; actives raise or lower the signal. In a few lines:
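Twenty-four-hour chemical treatment of reporter-transfected HepG2 cells precedes RNA isolation, DNase-treated reverse transcription and PCR of reporter sequences. Labelled fragments are sized by capillary electrophoresis and fitted bidirectionally versus DMSO.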

Experiment [16] deals with Heat shock factor protein 1 (Homo sapiens) (UniProt Q00613). The experiment in a line: ATG_HSE_CIS: Attagene CIS-FACTORIAL HepG2 Assay for human Heat Shock Transcription Factor 1 (HSE) (AID 2282953). The note with it: HepG2 HSE cis-reporter, Attagene RNA transcription; actives raise or lower the signal. In a few lines:
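Liver-derived HepG2 cells carry transiently introduced multiple reporter units governed by cis promoters. Reporter RNA measured 24 h post-dose through reverse transcription, PCR amplification, fluorescent labelling and capillary electrophoresis, normalised to DMSO.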

A short description of experiment [17]: ATG_MRE_CIS: Attagene CIS-FACTORIAL HepG2 Assay for human Metal Responsive Element (MRE) (AID 2282954). The note with it: HepG2 MRE cis-reporter transcription, Attagene multiplex; actives raise or lower the signal. In a few lines: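 Measured here is mRNA induction from an MRE cis-element reporter in HepG2 after 24 h, quantified by fluorescence of labelled RT-PCR products on capillary electrophoresis; gain- and loss-of-signal fits use DMSO as baseline.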

Experiment [18] is described as follows: ATG_PBREM_CIS: Attagene CIS-FACTORIAL HepG2 Assay for human Phenobarbital-responsive Enhancer Module (PBREM) (AID 2282955). The note with it: HepG2 PBREM cis-reporter, Attagene multiplexed transcription; actives raise or lower the signal. In a few lines:
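Transfected liver-derived HepG2 cells exposed 24 h; PBREM reporter transcript quantified via RT-PCR and capillary electrophoresis, with activity in either direction referenced to DMSO.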

The target in experiment [19] is Bile acid receptor (Homo sapiens) (UniProt Q96RI1). As to the kind of experiment: ATG_IR1_CIS: Attagene CIS-FACTORIAL HepG2 Assay for human Nuclear Receptor Subfamily 1 Group H Member 4 (NR1H4), IR1 submotif (AID 2282946). The note with it: IR1 reporter transcription, actives raise or lower the signal. In a few lines:
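Fluorescence of capillary-separated, HpaI-digested RT-PCR reporter products gave IR1-element mRNA induction in HepG2 cells 24 h after dosing. Endogenous transcription factors drove the cis-regulated reporters; activity was fitted bidirectionally against DMSO.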

“And” between values parts separate entries of the source, which are not always exact repeats. Equal entries are not always repeated. Some structures have more than one record in an assay (separate samples or runs), and their calls can disagree. The source made the active and inactive calls. How the source made its calls: active means hit-call score of the fitted dose curve at least 0.9, where 1 is the maximum; inactive means score below 0.9.

Sequence of Heat shock factor protein 1 (Homo sapiens) (Q00613 whole entry, looked up): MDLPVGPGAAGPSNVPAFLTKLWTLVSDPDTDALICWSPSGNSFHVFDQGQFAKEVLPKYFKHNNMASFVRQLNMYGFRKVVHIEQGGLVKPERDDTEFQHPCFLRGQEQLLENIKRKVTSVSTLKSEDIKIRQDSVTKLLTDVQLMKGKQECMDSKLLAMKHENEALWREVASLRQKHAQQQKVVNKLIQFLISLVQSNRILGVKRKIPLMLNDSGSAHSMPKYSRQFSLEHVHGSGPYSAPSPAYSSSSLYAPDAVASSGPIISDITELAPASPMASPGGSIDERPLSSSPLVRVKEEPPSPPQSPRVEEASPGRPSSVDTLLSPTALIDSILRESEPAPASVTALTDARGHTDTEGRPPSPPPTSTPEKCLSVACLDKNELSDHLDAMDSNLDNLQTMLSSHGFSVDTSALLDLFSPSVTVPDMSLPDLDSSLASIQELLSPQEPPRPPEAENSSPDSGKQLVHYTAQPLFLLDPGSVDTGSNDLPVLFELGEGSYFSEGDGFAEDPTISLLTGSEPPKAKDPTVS
Sequence of Hypoxia-inducible factor 1-alpha (Homo sapiens) (Q16665 whole entry, looked up): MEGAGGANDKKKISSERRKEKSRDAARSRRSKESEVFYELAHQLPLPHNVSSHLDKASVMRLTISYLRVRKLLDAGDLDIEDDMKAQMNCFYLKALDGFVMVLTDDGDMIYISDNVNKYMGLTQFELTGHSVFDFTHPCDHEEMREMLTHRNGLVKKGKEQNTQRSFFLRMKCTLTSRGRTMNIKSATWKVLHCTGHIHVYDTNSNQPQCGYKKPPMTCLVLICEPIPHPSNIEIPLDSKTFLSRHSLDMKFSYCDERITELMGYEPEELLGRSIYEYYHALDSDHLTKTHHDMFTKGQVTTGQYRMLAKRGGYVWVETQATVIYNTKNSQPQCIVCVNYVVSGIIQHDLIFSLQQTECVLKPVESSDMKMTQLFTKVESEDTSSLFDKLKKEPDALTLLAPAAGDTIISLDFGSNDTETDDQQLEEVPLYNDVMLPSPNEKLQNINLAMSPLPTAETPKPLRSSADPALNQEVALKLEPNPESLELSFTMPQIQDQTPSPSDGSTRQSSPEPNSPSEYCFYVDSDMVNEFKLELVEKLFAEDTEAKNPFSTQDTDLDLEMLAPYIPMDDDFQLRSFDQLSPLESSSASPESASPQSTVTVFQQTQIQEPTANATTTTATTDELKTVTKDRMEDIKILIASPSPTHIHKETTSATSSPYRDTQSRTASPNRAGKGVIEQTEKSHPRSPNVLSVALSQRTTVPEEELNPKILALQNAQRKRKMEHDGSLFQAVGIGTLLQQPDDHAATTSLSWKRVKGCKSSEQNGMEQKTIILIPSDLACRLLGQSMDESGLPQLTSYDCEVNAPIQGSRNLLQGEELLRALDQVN
Sequence of Hepatocyte nuclear factor 6 (Homo sapiens) (Q9UBC0 whole entry, looked up, the tested form may be a part): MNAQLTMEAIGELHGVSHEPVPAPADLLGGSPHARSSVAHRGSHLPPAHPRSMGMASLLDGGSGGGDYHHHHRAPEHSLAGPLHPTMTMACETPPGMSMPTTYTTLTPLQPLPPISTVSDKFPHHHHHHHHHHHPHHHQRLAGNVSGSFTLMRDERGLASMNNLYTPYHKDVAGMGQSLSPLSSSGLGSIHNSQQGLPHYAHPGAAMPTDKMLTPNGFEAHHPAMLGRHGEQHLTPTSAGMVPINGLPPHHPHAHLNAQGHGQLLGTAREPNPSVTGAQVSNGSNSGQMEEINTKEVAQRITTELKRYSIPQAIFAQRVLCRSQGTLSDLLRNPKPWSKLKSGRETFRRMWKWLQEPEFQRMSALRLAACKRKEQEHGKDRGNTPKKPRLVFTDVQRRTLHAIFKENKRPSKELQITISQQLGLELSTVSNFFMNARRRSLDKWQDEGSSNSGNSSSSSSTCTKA
Sequence of Hepatocyte nuclear factor 3-beta (Homo sapiens) (Q9Y261 whole entry, looked up): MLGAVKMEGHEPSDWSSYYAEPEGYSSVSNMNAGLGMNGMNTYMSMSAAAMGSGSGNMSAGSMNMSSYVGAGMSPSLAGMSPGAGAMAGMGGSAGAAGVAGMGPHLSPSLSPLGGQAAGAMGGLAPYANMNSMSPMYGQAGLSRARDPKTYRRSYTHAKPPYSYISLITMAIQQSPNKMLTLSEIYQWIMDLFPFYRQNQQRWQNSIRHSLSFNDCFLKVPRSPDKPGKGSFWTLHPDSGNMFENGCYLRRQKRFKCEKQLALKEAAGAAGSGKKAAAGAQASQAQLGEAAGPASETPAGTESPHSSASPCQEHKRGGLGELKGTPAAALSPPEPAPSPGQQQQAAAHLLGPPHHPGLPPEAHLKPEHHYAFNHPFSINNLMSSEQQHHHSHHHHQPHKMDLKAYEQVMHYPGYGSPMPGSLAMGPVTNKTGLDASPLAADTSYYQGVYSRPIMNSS
Sequence of Bile acid receptor (Homo sapiens) (Q96RI1 whole entry, looked up): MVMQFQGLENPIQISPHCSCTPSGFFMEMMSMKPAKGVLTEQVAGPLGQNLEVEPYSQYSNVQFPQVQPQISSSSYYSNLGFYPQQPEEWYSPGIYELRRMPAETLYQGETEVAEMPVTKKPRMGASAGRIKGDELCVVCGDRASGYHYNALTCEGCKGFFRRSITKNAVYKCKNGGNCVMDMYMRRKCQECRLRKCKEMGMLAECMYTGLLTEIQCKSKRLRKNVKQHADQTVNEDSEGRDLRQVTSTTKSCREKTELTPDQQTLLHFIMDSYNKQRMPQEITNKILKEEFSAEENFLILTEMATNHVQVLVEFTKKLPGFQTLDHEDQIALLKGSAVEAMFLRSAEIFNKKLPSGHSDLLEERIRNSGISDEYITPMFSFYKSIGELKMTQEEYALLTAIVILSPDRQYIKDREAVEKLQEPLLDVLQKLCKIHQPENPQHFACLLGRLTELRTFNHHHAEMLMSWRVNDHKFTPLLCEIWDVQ

In the case of `Sc1ccccc1`, the result in experiment [1], in experiment [2], in experiment [3], in [5], in [6] and in experiment [7] was inactive. Besides, the molecule was classed as inactive in experiment [8], in experiment [9], in experiment [10], in experiment [11], in experiment [12] and in experiment [13]. Also, the outcome in experiment [14], in experiment [15], in experiment [16], in experiment [17] and in experiment [18] was inactive. In addition, the AC50 in [4] was 27.1 µM (active) and 100 µM (active); in [16], 160 µM (active).

Turning to `CCCCCCCCOC(=O)c1ccccc1C(=O)OCCCCCCCC`, the molecule was classed as inactive in experiment [1], in experiment [2], in experiment [3], in experiment [4], in [5] and in experiment [6]. The outcome in [7], in experiment [8], in experiment [9], in [19], in experiment [11] and in experiment [12] was inactive. In addition, the molecule was classed as inactive in [13], in experiment [15], in [16], in experiment [17] and in experiment [18]. In addition, in experiment [14], the AC50 is 40.1 µM (active).

Regarding `CO/C=C(/C(=O)OC)c1ccccc1COc1cccc(C(F)(F)F)n1`, the call in [1], in [3], in [4], in [5], in experiment [6] and in experiment [7] was inactive. The molecule was classed as inactive in [8], in experiment [9], in experiment [11], in experiment [12], in [13] and in experiment [14]. For the same molecule, the outcome in experiment [15], in [16] and in [18] was inactive. In addition, the results for the AC50 in experiment [2], in experiment [19] and in experiment [17] were 28.8 µM (active), 26.4 µM (active) and 44.3 µM (active), respectively.

Turning to `O=NN(c1ccccc1)c1ccccc1`, the call in experiment [1], in experiment [2], in [3], in [5], in experiment [6] and in [7] was inactive. The result in [8], in [9], in experiment [19], in experiment [10], in experiment [11] and in experiment [12] was inactive. The result in experiment [13], in experiment [14], in [15], in [16] and in experiment [17] was inactive. The AC50 in experiment [4] was 26.1 µM (active).

Consider `CC(C)C(=O)OCC(C)(C)C(OC(=O)C(C)C)C(C)C` (stereo not given), for which the outcome in experiment [1], in [2], in experiment [3], in experiment [5], in experiment [6] and in experiment [7] was inactive. Moreover, the molecule was called inactive in experiment [8], in experiment [9], in experiment [10], in [11], in [12] and in [13]. The outcome in [14], in experiment [15], in [16], in experiment [17] and in experiment [18] was inactive. For the same molecule, the AC50 in experiment [4] is 63.6 µM (active).

On to `COc1ccc(O)c(C(C)(C)C)c1`, for which the molecule was called inactive in [1], in experiment [3], in [4], in [6], in experiment [7] and in [8]. The molecule was called inactive in [9], in experiment [19], in experiment [10], in [11], in experiment [12] and in experiment [13]. For the same molecule, the molecule was called inactive in experiment [15] and in experiment [16]. Moreover, the AC50 in experiment [2] was 100 µM (active); in experiment [5], 111 µM (active); in experiment [14], 52.6 µM (active); in [17], 148 µM (active); in experiment [18], 25.7 µM (active).

As usually defined, the AC50 is the concentration at which the activity in the assay is half-maximal.
